The values below come from PubChem BioAssay (NCI).

Test systems include NCI-H23 lung; NCI-H226 lung; NCI-H322M lung; HOP-62 NSCLC; NCI-H460 lung; 786-0 renal; MDA-MB-231 breast; SF-268 CNS; SF-539 CNS; M14 melanoma; U251 CNS; PC-3 prostate; UACC-62 melanoma; SK-MEL-28 melanoma; UO-31 renal; OVCAR-3 ovarian; SW-620 colon; MCF7 breast; HCT-116 colon; KM12 colon.
Assay in all cases: NCI-60 one-dose screen, 48 h (100 = growth as untreated, 0 = no growth, -100 = all killed)
Holding throughout (conditions): 10 µM unless noted

SMILES strings stand for the structures. Compounds without any hit were thinned out: in the full panel of roughly 83,000, 20% have a hit.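 Cell lines were cultured in 96-well plates, exposed to a single compound concentration, and assessed for percent growth 48 hours later.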 A number with no mark means an inactive call. Calls of active or inactive are those of the source. The calls were made as follows: active = growth percent below 10; inactive = the rest.

`CC(C)Nc1ccc(Nc2ccccc2)cc1`: the growth in the assay with NCI-H23 lung was 31.3%; in the assay with NCI-H226 lung, 51.1%; in the assay on NCI-H322M lung, 73.4%; in the assay on HOP-62 NSCLC, 35.3%; in the assay with NCI-H460 lung, 11%; in the assay with 786-0 renal, 51.8%. Further, the growth with MDA-MB-231 breast was 25.5%; in the assay on SF-268 CNS, 32.8%; with SF-539 CNS, 26.1%; in the assay on M14 melanoma, 47.7%; in the assay on U251 CNS it was 12.5%; in the assay with PC-3 prostate, 9.1% (active). The growth was 65% in the assay with UACC-62 melanoma; 85.1% in the assay on SK-MEL-28 melanoma; 83.1% in the assay with UO-31 renal; 7.43% (active) with OVCAR-3 ovarian; 33.8% in the assay with SW-620 colon; 32% with MCF7 breast. The growth in the assay with HCT-116 colon was 9.97% (active); with KM12 colon it was 27.6%.
Turning to `CC(C)CCC1(CCO)C(=O)NC(=S)NC1=O`, the growth in the assay on NCI-H23 lung is 110%; with NCI-H226 lung, 105%; in the assay with NCI-H322M lung, 105%; with HOP-62 NSCLC, 105%; in the assay with NCI-H460 lung, 109%; in the assay on 786-0 renal, 110%. Moreover, the growth in the assay on MDA-MB-231 breast was 104%; with SF-268 CNS, 95.1%; in the assay with SF-539 CNS, 125%; with M14 melanoma, 103%; in the assay on U251 CNS it was 97.2%; in the assay on PC-3 prostate it was 87.8%. The growth is 97.3% with UACC-62 melanoma; 116% in the assay with SK-MEL-28 melanoma; 84.1% in the assay with UO-31 renal; 108% in the assay on OVCAR-3 ovarian; 105% with SW-620 colon; 109% in the assay on MCF7 breast. For the same compound, the growth in the assay with HCT-116 colon and in the assay with KM12 colon was 104% each time.
For `O=c1cc[nH]c(=O)o1`, the growth in the assay on NCI-H23 lung is 105%; with NCI-H226 lung, 98.4%; with NCI-H322M lung, 105%; in the assay with HOP-62 NSCLC, 102%; in the assay with NCI-H460 lung it was 106%; with 786-0 renal, 98.7%. The growth with MDA-MB-231 breast was 117%; in the assay with SF-268 CNS it was 99.9%; in the assay on SF-539 CNS, 104%; in the assay with M14 melanoma it was 103%; in the assay on U251 CNS, 102%; in the assay on PC-3 prostate, 98%. The growth in the assay with UACC-62 melanoma was 99.4%; in the assay on SK-MEL-28 melanoma, 111%; in the assay on UO-31 renal, 93.6%; in the assay with OVCAR-3 ovarian it was 107%; with SW-620 colon, 107%; in the assay with MCF7 breast, 96.9%. The growth with HCT-116 colon was 98.1%; in the assay with KM12 colon, 103%.
Consider `O=C(CC1(O)C(=O)Nc2ccc(F)cc21)c1ccc(C(=O)NCC2CCC3(CC2)OOC2(CCCCC2)OO3)cc1` (centres undefined), for which the growth in the assay on NCI-H23 lung was 34.9%; in the assay on NCI-H226 lung, 69.3%; in the assay on NCI-H322M lung it was 94.6%; with HOP-62 NSCLC it was -14.4% (active); in the assay on NCI-H460 lung, 21.7%; in the assay with 786-0 renal, -78.5% (active). In addition, the growth was 41.5% in the assay on MDA-MB-231 breast; 63.4% in the assay with SF-268 CNS; 7.74% (active) in the assay on SF-539 CNS; 83.9% in the assay on M14 melanoma; 15.3% in the assay on U251 CNS; 44.2% with PC-3 prostate. In addition, the growth in the assay with UACC-62 melanoma was 73.4%; in the assay with SK-MEL-28 melanoma, 78.5%; in the assay with UO-31 renal, -81.7% (active); with OVCAR-3 ovarian it was -50.1% (active); with SW-620 colon, 61.1%; with MCF7 breast, 60.9%. Further, the figures for the growth in the assay on HCT-116 colon and in the assay with KM12 colon were 69.7% and 32.5%, respectively.
For `CO[C@@H]([CH2][Hg][S]C#N)[C@@H]([CH2][Hg][S]C#N)OC`, the growth in the assay with NCI-H23 lung is 92.3%; in the assay on NCI-H226 lung, 106%; in the assay with NCI-H322M lung, 101%; in the assay with HOP-62 NSCLC, 99.8%; in the assay with NCI-H460 lung, 127%; with 786-0 renal, 120%. Further, the growth was 96.1% with MDA-MB-231 breast; 100% in the assay on SF-268 CNS; 125% in the assay on SF-539 CNS; 81.3% in the assay on M14 melanoma; 78.8% in the assay with PC-3 prostate; 88.9% in the assay with UACC-62 melanoma. Also, the growth with SK-MEL-28 melanoma was 104%; in the assay with UO-31 renal it was 94.6%; in the assay with OVCAR-3 ovarian it was -100% (active); in the assay with SW-620 colon, 22.3%; in the assay with MCF7 breast, 31%; in the assay with HCT-116 colon, -100% (active). In addition, the growth with KM12 colon was 107%.
With `ClCCN(CCCl)c1nc(Cl)c(C2CC(c3ccc(Cl)cc3)=NN2c2cc(Cl)cc(Cl)c2)s1` (centres undefined), the growth was 94.1% with NCI-H23 lung; 99.9% in the assay on NCI-H226 lung; 102% with NCI-H322M lung; 98.4% with HOP-62 NSCLC; 101% with NCI-H460 lung; 103% in the assay on 786-0 renal. Further, the growth in the assay on MDA-MB-231 breast was 107%; with SF-268 CNS, 102%; in the assay on SF-539 CNS, 118%; with M14 melanoma it was 95.8%; with U251 CNS, 98.6%; with PC-3 prostate, 93.6%. Also, the growth is 82.7% in the assay on UACC-62 melanoma; 121% in the assay on SK-MEL-28 melanoma; 91.3% with UO-31 renal; 108% in the assay with OVCAR-3 ovarian; 99.2% in the assay with SW-620 colon; 95.1% with MCF7 breast. Besides, the growth was 85.8% in the assay with HCT-116 colon and 108% in the assay with KM12 colon.
`COc1cc(C2(C#N)CCN(C)CC2)cc(OC)c1OC`: the growth in the assay on NCI-H23 lung was 104%; in the assay on NCI-H226 lung, 110%; with NCI-H322M lung, 129%; in the assay on HOP-62 NSCLC, 103%; in the assay with NCI-H460 lung, 102%; in the assay with 786-0 renal, 102%. The growth in the assay with MDA-MB-231 breast was 98.8%; in the assay with SF-268 CNS, 90.9%; in the assay on SF-539 CNS, 111%; in the assay with M14 melanoma, 90.9%; in the assay on U251 CNS, 101%; in the assay on PC-3 prostate, 97.5%. Further, the growth in the assay on UACC-62 melanoma is 94.3%; with SK-MEL-28 melanoma it was 106%; in the assay with UO-31 renal, 79.8%; with OVCAR-3 ovarian it was 108%; with SW-620 colon it was 97.3%; with MCF7 breast, 95.7%. Also, the results for the growth in the assay on HCT-116 colon and in the assay with KM12 colon were 91.8% and 100%, respectively.
As to `NC(=O)SCC(=O)Nc1ccc([As](=O)(O)O)cc1`, the growth with NCI-H23 lung is 86.1%; with NCI-H226 lung, 111%; in the assay on NCI-H322M lung, 123%; in the assay on HOP-62 NSCLC it was 136%; in the assay on NCI-H460 lung, 101%; in the assay on 786-0 renal, 82.8%. In addition, the growth in the assay on MDA-MB-231 breast was 90.8%; with SF-268 CNS, 100%; in the assay with SF-539 CNS, 83.8%; in the assay with M14 melanoma, 89.7%; in the assay with U251 CNS it was 44.4%; in the assay on PC-3 prostate, 77.8%. Further, the growth with UACC-62 melanoma is 97.3%; with SK-MEL-28 melanoma, 101%; with UO-31 renal, 93.8%; in the assay with OVCAR-3 ovarian, 103%; in the assay on SW-620 colon, 73.9%; with MCF7 breast it was 75.3%. The growth in the assay on HCT-116 colon is 85.6%; in the assay with KM12 colon it was 97.6%.
